Measured values from PubChem BioAssay (Tox21).
Records with an inconclusive call do not appear. Activity calls are given as the source filed them. Unless noted, calls follow the shape of the dose curve; as a rule, active = well fitted curve in the direction sought with a large enough effect in the repeat runs; inconclusive = weak or mixed curves; inactive = no such curve, though single readings can be large; an effect the other way counts as inactive or inconclusive.

How the values were obtained:
[1] = target: Peroxisome proliferator-activated receptor gamma (Homo sapiens) (UniProt P37231); assay: qHTS assay to identify small molecule antagonists of the peroxisome proliferator-activated receptor gamma (PPARg) signaling pathway (AID 743191; calls by dose curve; also: series mostly up to about 63 µM; nearly all actives have a fitted effect of over 30% in size)
How it was run: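 Beta-lactamase reporter under UAS control in HEK293H PPARg-bla cells; compound treatment 17 h at 37C. Read-out: fluorescence intensity after 1 h room-temperature incubation with LiveBLAzer B/G FRET substrate.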

[2] = qHTS assay to identify small molecule antagonists of the peroxisome proliferator-activated receptor gamma (PPARg) signaling pathway - cell viability counter screen (AID 743194); settings: Potency: co-treated with 50 nM rosiglitazone; also: nearly all actives have a fitted effect of over 55% in size
How it was run: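 Viability was measured as CellTiter-Glo luminescence in GeneBLAzer PPARg UAS-bla HEK293H cells. These cells had been exposed 17 h at 37 C to compounds together with rosiglitazone at 50 nM final, with the beta-lactamase readout taken in the same wells.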

[3] = qHTS assay for small molecule agonists of the antioxidant response element (ARE) signaling pathway (AID 743202; active = well fitted activation curve with a large enough effect in the signal ratio in the repeat runs, not every such curve was filed as active; the % refers to the signal ratio)
How it was run: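 An ARE-responsive beta-lactamase gene stably integrated in HepG2 cells serves as reporter. After 5 h plating and 16 h compound incubation at 37 C, fluorescence of the B/G FRET substrate was measured.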

[4] = qHTS assay for small molecule agonists of the antioxidant response element (ARE) signaling pathway - cell viability counter screen (AID 743203; calls by dose curve; also: nearly all actives have a fitted effect of over 55% in size)
How it was run: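 CellSensor ARE-bla HepG2 cells, 2,000 per well, rested 5 hrs at 37C/5% CO2, then exposed to compound in DMSO for 16 hrs; viability read as CellTiter-Glo luminescence after 30 min at room temperature, in the reporter wells.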

[5] = qHTS assay for small molecule activators of the heat shock response signaling pathway - cell viability counter screen (AID 743209); also: nearly all actives have a fitted effect of over 50% in size
How it was run: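 CellSensor HSE-bla HeLa cells, plated overnight at 37 C/5% CO2, were exposed to compounds in DMSO for 5 h at 37 C. Viability was then read in the same wells by CellTiter-Glo luminescence after 30 min at room temperature.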

[6] = qHTS assay for small molecule activators of the heat shock response signaling pathway (AID 743210; active = well fitted activation curve with a large enough effect in the signal ratio in the repeat runs, with a control signal flat, not every such curve was filed as active; the % refers to the signal ratio;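 also: HeLa cells with beta-lactamase reporter driven by heat shock elements; series mostly up to about 63 µM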)
How it was run: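 In HSE-bla HeLa cells, 5 h compound incubation (37 C) precedes addition of LiveBLAzer B/G substrate; after 2.5 h at room temperature, fluorescence intensity indicates reporter induction.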

[7] = qHTS assay to identify small molecule agonists of the peroxisome proliferator-activated receptor delta (PPARd) signaling pathway - cell viability counter screen (AID 743211); also: nearly all actives have a fitted effect of over 55% in size
How it was run: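 Viability was measured as CellTiter-Glo luminescence (30 min, room temperature) in the same wells as the beta-lactamase readout. GeneBLAzer PPARd UAS-bla HEK293H cells received compound after 5 h plating and were incubated 17 h at 37 C.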

[8] = target: Peroxisome proliferator-activated receptor delta (Homo sapiens) (UniProt Q03181); assay: qHTS assay to identify small molecule agonists of the peroxisome proliferator-activated receptor delta (PPARd) signaling pathway (AID 743212; calls by dose curve)
How it was run: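 HEK293H UAS-bla reporter cells, human PPARd system; compounds delivered in DMSO after 5 h plating, then at 37 C. Beta-lactamase FRET read, 2 h RT substrate step.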

[9] = qHTS assay to identify small molecule antagonists of the peroxisome proliferator-activated receptor delta (PPARd) signaling pathway - cell viability counter screen (AID 743213); also: nearly all actives have a fitted effect of over 50% in size
How it was run: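 HEK293H cells with the PPARd UAS-bla reporter, co-treated 17 h at 37 C with compounds and L165041 (300 nM final), were lysed with CellTiter-Glo. Luminescence indicated viable cell content.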

[10] = target: Peroxisome proliferator-activated receptor delta (Homo sapiens) (UniProt Q03181); assay: qHTS assay to identify small molecule antagonists of the peroxisome proliferator-activated receptor delta (PPARd) signaling pathway (AID 743215; active = well fitted inhibition curve with a large enough effect in the signal ratio in the repeat runs, not every such curve was filed as active; the % refers to the signal ratio;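 also: cells stimulated with agonist L165041 at 300 nM final during compound exposure; series mostly up to about 62 µM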)
How it was run: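 PPARd UAS-bla HEK293H cells were pre-incubated 5 h at 37 C, then given test compounds in DMSO plus agonist L165041 (300 nM final). After 17 h at 37 C, beta-lactamase FRET substrate was added; fluorescence read after 2 h at room temperature.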

[11] = qHTS assay to identify small molecule agonists of the farnesoid-X-receptor (FXR) signaling pathway - cell viability counter screen (AID 743218); also: nearly all actives have a fitted effect of over 45% in size
How it was run: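 FXR-UAS-bla HEK 293T cells, plated 5 h at 37 C, were exposed to compounds for 16 h at 37 C. CellTiter-Glo was then added to the same wells as the bla readout; luminescence read after 30 min at room temperature.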

[12] = qHTS assay to identify small molecule antagonists of the farnesoid-X-receptor (FXR) signaling pathway - cell viability counter screen (AID 743221; active = well fitted cell-killing curve with a large enough effect in the repeat runs, not every such curve was filed as active; also: nearly all actives have a fitted effect of over 50% in size)
How it was run: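 Cytotoxicity counter screen run in the FXR-bla reporter wells: HEK 293T cells exposed to compound with 50 uM (final) chenodeoxycholic acid for 16 h, 37 C, then viability measured by CellTiter-Glo luminescence after 30 min, room temperature.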

[13] = target: Vitamin D3 receptor (Homo sapiens) (UniProt P11473); assay: qHTS assay to identify small molecule agonists of the vitamin D receptor (VDR) signaling pathway (AID 743222; calls by dose curve)
How it was run: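 VDR-bla cells were plated 4 h at 37C/5% CO2, then exposed to compounds in DMSO for 16 h. After LiveBLAzer B/G FRET substrate addition and 2 h at room temperature, beta-lactamase reporter fluorescence was read.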

[14] = target: Vitamin D3 receptor (Homo sapiens) (UniProt P11473); assay: qHTS assay to identify small molecule antagonists of the vitamin D receptor (VDR) signaling pathway (AID 743223; active = well fitted inhibition curve with a large enough effect in the signal ratio in the repeat runs, not every such curve was filed as active; the % refers to the signal ratio)
How it was run: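 Antagonist mode: compound added to VDR-bla cells alongside agonist 1alpha,25-dihydroxyvitamin D3 (3 nM final), incubation 16 h at 37C. Read-out is LiveBLAzer FRET fluorescence, 2 h at room temperature.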

[15] = qHTS assay to identify small molecule agonists of the vitamin D receptor (VDR) signaling pathway - cell viability counter screen (AID 743224); also: series mostly up to about 63 µM; nearly all actives have a fitted effect of over 50% in size
How it was run: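 VDR-bla cells were preincubated 4 h at 37C/5% CO2, then exposed to compounds for 16 h. After the 2 h room-temperature bla FRET read, CellTiter-Glo was added to the same wells and luminescence read after 30 min.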

[16] = qHTS assay to identify small molecule that activate the aryl hydrocarbon receptor (AhR) signaling pathway - cell viability counter screen (AID 743086);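 also: HepG2 liver cells carrying the AhR DRE luciferase reporter; series mostly up to about 70 µM; nearly all actives have a fitted effect of over 45% in size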
How it was run: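 Cytotoxicity counter screen: CellTiter-Fluor signal (30 min, 37 C) in 4000 HepG2 cells/well carrying the DRE-luciferase reporter, following 24 h compound exposure at 37 C.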

[17] = target: Bile acid receptor (Homo sapiens) (UniProt Q96RI1); assay: qHTS assay to identify small molecule antagonists of the farnesoid-X-receptor (FXR) signaling pathway (AID 743217; active = well fitted inhibition curve with a large enough effect in the signal ratio in the repeat runs, not every such curve was filed as active; the % refers to the signal ratio)
How it was run: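 FXR-UAS-bla HEK 293T cells pre-incubated 5 h at 37 °C, then exposed to compounds with chenodeoxycholic acid (50 uM final) for 16 h at 37 °C. Beta-lactamase reporter read by LiveBLAzer B/G FRET substrate fluorescence after 2 h at room temperature.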

[18] = target: Bile acid receptor (Homo sapiens) (UniProt Q96RI1); assay: qHTS assay to identify small molecule agonists of the farnesoid-X-receptor (FXR) signaling pathway (AID 743220; active = well fitted activation curve with a large enough effect in the signal ratio in the repeat runs, not every such curve was filed as active; the % refers to the signal ratio)
How it was run: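 Beta-lactamase reporter under UAS control in GeneBLAzer FXR HEK 293T cells (5000/well) measured with LiveBLAzer FRET substrate after 2 h at room temperature. Compound exposure lasted 16 h at 37C.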

[19] = target: Peroxisome proliferator-activated receptor gamma (Homo sapiens) (UniProt P37231); assay: qHTS assay to identify small molecule agonists of the peroxisome proliferator-activated receptor gamma (PPARg) signaling pathway (AID 743094; active = well fitted activation curve with a large enough effect in the signal ratio in the repeat runs, not every such curve was filed as active; the % refers to the signal ratio)
How it was run: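 GeneBLAzer PPARg UAS-bla HEK293H cells carrying a stably integrated beta-lactamase reporter were pre-incubated 5 h at 37C, then exposed to compounds in DMSO for 17 h at 37C; LiveBLAzer B/G FRET substrate was added for 1 h at room temperature and fluorescence read.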

Measured: Potency

Peroxisome proliferator-activated receptor delta (Homo sapiens), sequence (Q03181 whole entry, looked up): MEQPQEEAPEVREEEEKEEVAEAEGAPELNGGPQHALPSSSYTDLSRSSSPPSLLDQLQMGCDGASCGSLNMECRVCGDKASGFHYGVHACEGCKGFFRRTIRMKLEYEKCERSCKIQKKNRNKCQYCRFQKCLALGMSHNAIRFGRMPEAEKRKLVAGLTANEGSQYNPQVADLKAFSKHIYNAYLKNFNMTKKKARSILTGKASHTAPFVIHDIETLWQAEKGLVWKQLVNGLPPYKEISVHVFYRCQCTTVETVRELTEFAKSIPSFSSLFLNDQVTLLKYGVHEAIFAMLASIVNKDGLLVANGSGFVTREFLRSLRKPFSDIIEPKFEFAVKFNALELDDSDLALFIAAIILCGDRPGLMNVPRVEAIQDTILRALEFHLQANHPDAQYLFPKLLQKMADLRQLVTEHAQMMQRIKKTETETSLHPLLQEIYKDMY
Vitamin D3 receptor (Homo sapiens), sequence (P11473 whole entry, looked up): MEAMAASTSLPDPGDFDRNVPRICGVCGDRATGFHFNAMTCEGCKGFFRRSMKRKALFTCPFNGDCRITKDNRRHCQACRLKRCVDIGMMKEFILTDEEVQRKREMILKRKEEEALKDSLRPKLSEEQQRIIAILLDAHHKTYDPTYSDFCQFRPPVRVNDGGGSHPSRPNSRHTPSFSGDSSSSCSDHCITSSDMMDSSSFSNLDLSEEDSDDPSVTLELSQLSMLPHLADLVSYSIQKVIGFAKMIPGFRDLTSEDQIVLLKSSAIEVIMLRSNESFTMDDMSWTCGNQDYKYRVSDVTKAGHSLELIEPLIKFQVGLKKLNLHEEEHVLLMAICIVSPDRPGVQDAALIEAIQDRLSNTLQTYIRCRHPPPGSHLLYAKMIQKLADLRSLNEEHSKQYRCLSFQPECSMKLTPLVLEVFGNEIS
Bile acid receptor (Homo sapiens), sequence (Q96RI1 whole entry, looked up): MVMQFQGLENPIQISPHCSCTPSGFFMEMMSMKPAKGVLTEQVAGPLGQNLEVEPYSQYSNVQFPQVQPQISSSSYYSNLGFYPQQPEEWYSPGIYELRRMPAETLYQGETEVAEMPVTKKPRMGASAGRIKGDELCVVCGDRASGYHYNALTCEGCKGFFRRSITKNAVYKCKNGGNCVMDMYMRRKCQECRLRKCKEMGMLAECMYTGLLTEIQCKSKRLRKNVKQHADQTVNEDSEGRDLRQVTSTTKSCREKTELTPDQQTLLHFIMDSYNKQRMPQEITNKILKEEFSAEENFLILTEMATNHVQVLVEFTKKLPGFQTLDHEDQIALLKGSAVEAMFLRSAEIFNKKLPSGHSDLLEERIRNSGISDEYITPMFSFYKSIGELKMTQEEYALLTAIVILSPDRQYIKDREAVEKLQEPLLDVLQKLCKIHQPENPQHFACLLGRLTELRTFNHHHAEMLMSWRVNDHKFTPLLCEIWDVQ
Peroxisome proliferator-activated receptor gamma (Homo sapiens), sequence (P37231 whole entry, looked up): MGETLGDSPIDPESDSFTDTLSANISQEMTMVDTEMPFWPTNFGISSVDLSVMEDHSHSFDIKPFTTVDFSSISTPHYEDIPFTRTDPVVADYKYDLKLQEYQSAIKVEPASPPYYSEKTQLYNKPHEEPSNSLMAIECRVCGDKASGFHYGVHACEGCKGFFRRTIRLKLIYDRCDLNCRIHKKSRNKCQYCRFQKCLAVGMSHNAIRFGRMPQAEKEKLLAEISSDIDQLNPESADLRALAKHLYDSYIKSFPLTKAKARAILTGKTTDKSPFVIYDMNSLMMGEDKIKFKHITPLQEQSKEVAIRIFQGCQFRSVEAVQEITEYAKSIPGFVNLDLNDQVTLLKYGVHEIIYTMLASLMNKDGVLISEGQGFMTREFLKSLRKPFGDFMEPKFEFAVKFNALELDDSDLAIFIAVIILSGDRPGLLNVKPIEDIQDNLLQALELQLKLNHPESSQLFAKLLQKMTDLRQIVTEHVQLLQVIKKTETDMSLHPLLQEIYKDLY

CCC(=O)C(CCN(C)C)(c1ccccc1)c1ccccc1
inactive: [1] | [2] | [3] | [4] | [5] | [6] | [7] | [8] | [9] | [10] | [11] | [12] | [13] | [14] | [15]

O=C(CCCN1CCC(n2c(=O)[nH]c3ccccc32)CC1)c1ccc(F)cc1
inactive: [16] | [2] | [4] | [5] | [6] | [7] | [9] | [11] | [12] | [13] | [15]

C[C@]12CC[C@H]3[C@@H](CCC4=CC(=O)CC[C@@]43C)[C@@H]1CC[C@@H]2C(=O)O
inactive: [5] | [6] | [7] | [8] | [9] | [17] | [11] | [18] | [12] | [13] | [15]

CCN(CC)CCOC(=O)C(C)(c1ccccc1)c1ccccc1
inactive: [19] | [1] | [2] | [3] | [5] | [6] | [7] | [9] | [10] | [11] | [12] | [15]

COc1cc(C[C@@H](C)N)c(OC)cc1C
inactive: [19] | [1] | [2] | [5] | [6] | [9] | [10] | [17] | [11] | [18] | [12] | [14] | [15]

NC1=NC(=O)C(c2ccccc2)O1 (stereo unspecified)
inactive: [16] | [2] | [3] | [4] | [5] | [6] | [7] | [8] | [9] | [10] | [17] | [11] | [18] | [12] | [13] | [15]

CC(C(O)c1ccccc1)N(C)C/C=C/c1ccccc1 (stereo unspecified)
inactive: [1] | [2] | [4] | [5] | [6] | [9] | [11] | [12] | [13] | [14] | [15]

O=C1CN2CCOC2(c2ccccc2Cl)c2cc(Cl)ccc2N1 (stereo unspecified)
inactive: [2] | [4] | [5] | [6] | [8] | [9] | [10] | [11] | [18] | [12] | [13] | [14] | [15]

CCC#N
inactive: [16] | [2] | [3] | [5] | [6] | [7] | [8] | [9] | [17] | [11] | [18] | [12] | [14] | [15]
